Results taken from PubChem BioAssay (NCI).
This is part of a sample that, as a whole, favours compounds with a hit. Of some 83,000 tested, about 20% had one in any assay.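 The endpoint reported here, percent growth, reads 100 for growth as untreated, 0 for no net growth and -100 for all cells dead.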 Activity calls are given as the source filed them. How the source made its calls: active means growth percent below 10; inactive means the rest.

Columns and labels:
Assay in all cases: NCI-60 one-dose screen, 48 h (100 = growth as untreated, 0 = no growth, -100 = all killed)
Conditions in all cases: 10 µM unless noted
NCI-H23 lung = test system: NCI-H23 lung
NCI-H226 lung = test system: NCI-H226 lung
NCI-H322M lung = test system: NCI-H322M lung
HOP-62 NSCLC = test system: HOP-62 NSCLC
NCI-H460 lung = test system: NCI-H460 lung
NCI-H522 lung = test system: NCI-H522 lung
A549/ATCC NSCLC = test system: A549/ATCC NSCLC
786-0 renal = test system: 786-0 renal
COLO 205 colon = test system: COLO 205 colon
DU-145 prostate = test system: DU-145 prostate
K-562 leukemia = test system: K-562 leukemia
MALME-3M melanoma = test system: MALME-3M melanoma
MDA-MB-231 breast = test system: MDA-MB-231 breast
RXF 393 renal = test system: RXF 393 renal
SF-268 CNS = test system: SF-268 CNS
SF-295 CNS = test system: SF-295 CNS
SF-539 CNS = test system: SF-539 CNS
UACC-257 melanoma = test system: UACC-257 melanoma
M14 melanoma = test system: M14 melanoma

Measured: growth

C=CCSSC1N=CNc2nc[nH]c21 (stereo unspecified)
active: HOP-62 NSCLC 1.1% | NCI-H522 lung 0.803% | M14 melanoma 8.72%
inactive: NCI-H23 lung 54.6% | NCI-H226 lung 73% | NCI-H322M lung 42.8% | NCI-H460 lung 52.5% | A549/ATCC NSCLC 95.1% | 786-0 renal 13.9% | COLO 205 colon 34.9% | DU-145 prostate 35.8% | K-562 leukemia 11.9% | MALME-3M melanoma 29.9% | MDA-MB-231 breast 39.8% | RXF 393 renal 42.5% | SF-268 CNS 27.6% | SF-295 CNS 33.2% | SF-539 CNS 16.4% | UACC-257 melanoma 43.6%

N#Cc1c(-c2ccc(Cl)cc2)nc(N=Nc2c(O)[nH]c3ccc(Cl)cc23)nc1N1CCOCC1
inactive: NCI-H23 lung 84.8% | NCI-H226 lung 85.6% | NCI-H322M lung 96.5% | HOP-62 NSCLC 96.3% | NCI-H460 lung 98.4% | NCI-H522 lung 93.6% | A549/ATCC NSCLC 102% | 786-0 renal 103% | COLO 205 colon 105% | DU-145 prostate 103% | K-562 leukemia 116% | MALME-3M melanoma 88.8% | MDA-MB-231 breast 82.9% | RXF 393 renal 95.7% | SF-268 CNS 95.8% | SF-295 CNS 102% | SF-539 CNS 97.8% | UACC-257 melanoma 107% | M14 melanoma 93.6%

CC1CCNC(C)C1 (stereo unspecified)
inactive: NCI-H23 lung 104% | NCI-H226 lung 95.7% | NCI-H322M lung 109% | HOP-62 NSCLC 104% | NCI-H460 lung 105% | NCI-H522 lung 103% | A549/ATCC NSCLC 112% | 786-0 renal 106% | COLO 205 colon 105% | DU-145 prostate 110% | K-562 leukemia 108% | MALME-3M melanoma 110% | MDA-MB-231 breast 107% | RXF 393 renal 108% | SF-268 CNS 104% | SF-295 CNS 103% | SF-539 CNS 99% | UACC-257 melanoma 110% | M14 melanoma 102%

O=c1cc(CSc2nnc(-c3ccc(F)cc3)o2)c2ccc3ccccc3c2o1
inactive: NCI-H23 lung 84.3% | NCI-H226 lung 81.1% | NCI-H322M lung 100% | HOP-62 NSCLC 75.4% | NCI-H460 lung 101% | NCI-H522 lung 83.8% | A549/ATCC NSCLC 85.5% | 786-0 renal 104% | COLO 205 colon 117% | DU-145 prostate 107% | K-562 leukemia 93.9% | MALME-3M melanoma 107% | MDA-MB-231 breast 87.2% | RXF 393 renal 107% | SF-268 CNS 96.4% | SF-295 CNS 89.5% | SF-539 CNS 98.1% | UACC-257 melanoma 103% | M14 melanoma 103%

CN(C)[C@@H]1C(=O)C(C(=O)NCc2nc3[nH]cnc(=S)c3[nH]2)=C(O)[C@@]2(O)C(=O)C3=C(O)c4c(O)cccc4[C@@](C)(O)[C@H]3C[C@@H]12
inactive: NCI-H23 lung 58.7% | NCI-H226 lung 49.5% | NCI-H322M lung 37.9% | HOP-62 NSCLC 18.4% | NCI-H460 lung 63.8% | NCI-H522 lung 33.3% | A549/ATCC NSCLC 101% | 786-0 renal 19.6% | COLO 205 colon 88% | DU-145 prostate 42.6% | MALME-3M melanoma 69.4% | MDA-MB-231 breast 47.5% | SF-268 CNS 76.1% | SF-295 CNS 27.1% | SF-539 CNS 31.8%
active: M14 melanoma 9.8%

C#CCOc1ccc2ncnc(Nc3cccc(CNC(=O)C=C)c3)c2c1
inactive: NCI-H23 lung 104% [8.25 µM] | NCI-H226 lung 77.3% [8.25 µM] | NCI-H322M lung 105% [8.25 µM] | HOP-62 NSCLC 108% [8.25 µM] | NCI-H460 lung 101% [8.25 µM] | NCI-H522 lung 91.9% [8.25 µM] | A549/ATCC NSCLC 102% [8.25 µM] | 786-0 renal 93.1% [8.25 µM] | COLO 205 colon 111% [8.25 µM] | DU-145 prostate 108% [8.25 µM] | K-562 leukemia 104% [8.25 µM] | MALME-3M melanoma 109% [8.25 µM] | MDA-MB-231 breast 101% [8.25 µM] | RXF 393 renal 79.4% [8.25 µM] | SF-268 CNS 86.2% [8.25 µM] | SF-295 CNS 102% [8.25 µM] | SF-539 CNS 99.9% [8.25 µM] | UACC-257 melanoma 106% [8.25 µM] | M14 melanoma 103% [8.25 µM]

CC(=O)c1cc2c(N)c(C(=O)Nc3cccc4ccccc34)sc2nc1C
active: NCI-H460 lung 7.21% | COLO 205 colon -27% | SF-539 CNS -15% | M14 melanoma 3.93%
inactive: NCI-H23 lung 34.6% | NCI-H226 lung 81.3% | NCI-H322M lung 45.4% | HOP-62 NSCLC 38.9% | NCI-H522 lung 13% | A549/ATCC NSCLC 22% | 786-0 renal 31.6% | DU-145 prostate 15.5% | MALME-3M melanoma 56.2% | MDA-MB-231 breast 26.2% | RXF 393 renal 10.4% | SF-268 CNS 56.3% | SF-295 CNS 19.8% | UACC-257 melanoma 59.8%

CCCOc1ccc2nc(NC(=O)OC)[nH]c2c1
inactive: NCI-H23 lung 21.9% | NCI-H322M lung 49.9% | HOP-62 NSCLC 33.6% | A549/ATCC NSCLC 12.8% | 786-0 renal 32.6% | K-562 leukemia 16.1% | MALME-3M melanoma 38% | RXF 393 renal 18.2% | SF-268 CNS 26.2% | UACC-257 melanoma 47.3%
active: NCI-H226 lung 8.05% | NCI-H460 lung 3.52% | NCI-H522 lung -32.7% | COLO 205 colon 3.31% | DU-145 prostate 0.47% | MDA-MB-231 breast -1.41% | SF-295 CNS -5.89% | SF-539 CNS 7.37% | M14 melanoma 2.83%

O=CNc1ccc2c(c1)Cc1cccc(NC=O)c1-2
inactive: NCI-H23 lung 95.6% | NCI-H226 lung 83.6% | NCI-H322M lung 106% | HOP-62 NSCLC 100% | NCI-H460 lung 95.8% | NCI-H522 lung 82.2% | A549/ATCC NSCLC 85.6% | 786-0 renal 104% | COLO 205 colon 99.9% | DU-145 prostate 106% | K-562 leukemia 104% | MALME-3M melanoma 106% | MDA-MB-231 breast 83.5% | RXF 393 renal 103% | SF-268 CNS 94.2% | SF-295 CNS 111% | SF-539 CNS 101% | UACC-257 melanoma 93.4% | M14 melanoma 91.2%

COc1ccc(-c2nc3ccc(-c4nc5ccc(N6CCN(c7ccncc7)CC6)cc5[nH]4)cc3[nH]2)cc1OC
inactive: NCI-H23 lung 36.9% | NCI-H226 lung 46% | NCI-H322M lung 81.2% | HOP-62 NSCLC 61% | NCI-H460 lung 83.5% | A549/ATCC NSCLC 80.7% | 786-0 renal 76.4% | COLO 205 colon 13.3% | DU-145 prostate 42.7% | K-562 leukemia 29.5% | MDA-MB-231 breast 63% | RXF 393 renal 85.1% | SF-268 CNS 38.4% | SF-295 CNS 49.8% | SF-539 CNS 42.5% | UACC-257 melanoma 11.6% | M14 melanoma 13.6%
active: NCI-H522 lung -58% | MALME-3M melanoma -25%

CC1=CC(C)(C)Nc2ccc(Cc3ccc4c(c3)C(C)=CC(C)(C)N4)cc21
inactive: NCI-H23 lung 97.1% | NCI-H226 lung 88.4% | NCI-H322M lung 113% | HOP-62 NSCLC 94.1% | NCI-H460 lung 104% | NCI-H522 lung 68% | A549/ATCC NSCLC 78.5% | 786-0 renal 97.1% | COLO 205 colon 125% | DU-145 prostate 98.1% | K-562 leukemia 114% | MALME-3M melanoma 87.2% | MDA-MB-231 breast 86.1% | RXF 393 renal 79.6% | SF-268 CNS 103% | SF-295 CNS 139% | SF-539 CNS 96.6% | UACC-257 melanoma 93.7% | M14 melanoma 96.1%

CCOC(=O)C(C)(C#N)C1C=CCCC1 (stereo unspecified)
inactive: NCI-H23 lung 83.3% | NCI-H226 lung 97.9% | NCI-H322M lung 80.4% | HOP-62 NSCLC 89.8% | NCI-H460 lung 98.8% | NCI-H522 lung 104% | A549/ATCC NSCLC 92.5% | 786-0 renal 87% | COLO 205 colon 106% | DU-145 prostate 97.1% | MALME-3M melanoma 102% | MDA-MB-231 breast 95.5% | RXF 393 renal 98.8% | SF-268 CNS 93.8% | SF-295 CNS 84.3% | SF-539 CNS 91.8% | UACC-257 melanoma 93.6% | M14 melanoma 81.2%

COc1cc(-c2nn(C)nc2-c2cc3ccccc3s2)cc(OC)c1OC
active: NCI-H522 lung 0.184% | COLO 205 colon -14.5% | K-562 leukemia 8.42% | SF-295 CNS 9.39% | SF-539 CNS -9.68%
inactive: NCI-H23 lung 30.4% | NCI-H226 lung 55.5% | NCI-H322M lung 44.9% | HOP-62 NSCLC 32.7% | NCI-H460 lung 13% | A549/ATCC NSCLC 23.3% | 786-0 renal 36.8% | DU-145 prostate 20.1% | MALME-3M melanoma 76.1% | MDA-MB-231 breast 37.7% | RXF 393 renal 35.3% | SF-268 CNS 39.8% | UACC-257 melanoma 54.7% | M14 melanoma 10.9%

COc1cc2c(cc1-c1c(C)noc1C)ncc1nc(C3CCCCC3)n([C@H](C)COC(F)F)c12
inactive: NCI-H23 lung 59.9% | NCI-H226 lung 53.5% | NCI-H322M lung 40.3% | HOP-62 NSCLC 39.4% | NCI-H460 lung 53.2% | NCI-H522 lung 25.2% | A549/ATCC NSCLC 33.4% | 786-0 renal 48.7% | COLO 205 colon 24.7% | DU-145 prostate 63.8% | K-562 leukemia 24.6% | MALME-3M melanoma 69.3% | MDA-MB-231 breast 41.9% | RXF 393 renal 52.6% | SF-268 CNS 58.8% | SF-295 CNS 52.4% | SF-539 CNS 34.7% | UACC-257 melanoma 31.4% | M14 melanoma 39.9%
